From PubChem BioAssay (Tox21)
“And” between values parts separate entries of the source, which are not always exact repeats. Equal values may be shown once. Records with an inconclusive call do not appear. The source made the active and inactive calls. Unless noted, calls follow the shape of the dose curve; as a rule, active = well fitted curve in the direction sought with a large enough effect in the repeat runs; inconclusive = weak or mixed curves; inactive = no such curve, though single readings can be large; an effect the other way counts as inactive or inconclusive.

Assays:
[1] = Caspase-3/7 induction in CHO-K1 cells by small molecules, qHTS cell viability counter screen (AID 1346979); also: nearly all actives have a fitted effect of over 35% in size; also: potency is read from the fitted curve at half-maximal effect
In short: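 In the same wells as the caspase read, viability of compound-treated wild-type CHO-K1 cells was assessed using CellTiter-Fluor, added after 16hr at 37C and measured by fluorescence following 1hr further incubation.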

[2] = Caspase-3/7 induction in CHO-K1 cells by small molecules, qHTS assay (AID 1346980); also: nearly all actives have a fitted effect of over 15% in size
In short: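 Luminescent Caspase-Glo 3/7 read (30min, room temperature) quantified apoptosis induction. Cells were wild-type CHO-K1, treated with compound for 17hr at 37 C and 5% CO2.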

[3] = target: Nuclear receptor subfamily 1 group I member 2 (Homo sapiens) (UniProt O75469); test: Human pregnane X receptor (PXR) small molecule agonists, qHTS assay (AID 1346982); also: nearly all actives have a fitted effect of over 35% in size; also: potency is read from the fitted curve at half-maximal effect
In short: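 Cells: HepG2 stably carrying PXR-Luc. Medium held 5% charcoal-stripped FBS. Compounds in DMSO added after 5 hr plating, incubated 24 hr, then luminescence quantified with ONE-Glo.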

[4] = target: Acetylcholinesterase (Homo sapiens) (UniProt P22303); test: Acetylcholinesterase (AChE) small molecule antagonists: enzyme-based qHTS assay (AID 1347397; calls by dose curve; also: nearly all actives have a fitted effect of over 55% in size; also: potency is read from the fitted curve at half-maximal effect); details: Potency: AChE enzyme activity inhibition
In short: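 Colorimetric DTNB readout of acetylthiocholine hydrolysis, 10 min at room temperature, after 30 min room-temperature exposure of 50 mU/mL recombinant human enzyme to compound; DMSO vehicle control.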

[5] = target: Acetylcholinesterase (Homo sapiens) (UniProt P22303); test: Acetylcholinesterase (AChE) small molecule antagonists: fluorescence cell-based qHTS assay (AID 1347398; calls by dose curve; also: nearly all actives have a fitted effect of over 50% in size; also: potency is read from the fitted curve at half-maximal effect); details: Potency: AChE activity
In short: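 Cellular AChE activity read as thiocholine from acetylthiocholine hydrolysis, detected by Thiolite Green fluorescence at 490/520 nm after 40 min at room temperature. Compounds were pre-incubated 30 min at 37 C on adherent SH-SY5Y cells.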

[6] = target: Acetylcholinesterase (Homo sapiens) (UniProt P22303); test: Acetylcholinesterase (AChE) small molecule antagonists: enzyme-based qHTS assay with human liver microsomes (AID 1347399; calls by dose curve; also: nearly all actives have a fitted effect of over 60% in size; also: potency is read from the fitted curve at half-maximal effect); details: Potency: qHTS inhibition
In short: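 Recombinant human AChE (50 mU/mL in the enzyme mix) and human liver microsomes (0.25 mg/mL final) were preincubated with compound and NADPH (0.25 mg/mL final) for 30 min at 37 C. Acetylthiocholine/DTNB was then added; thiocholine was read colorimetrically after 10 min at room temperature.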

[7] = target: Cytochrome P450 2D6 (Homo sapiens) (UniProt P10635); test: Cytochrome P450 Family 2 Subfamily D Member 6 (CYP2D6) small molecule antagonists: luciferase reporter qHTS assay (AID 1671196); also: nearly all actives have a fitted effect of over 50% in size; also: potency is read from the fitted curve at half-maximal effect
In short: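 Enzyme and proluciferin substrate were first combined with test chemical for 10 min at room temperature. Adding NADPH regeneration solution started a 1 h reaction, stopped with luciferin detection reagent and read by luminescence 20 min later.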

[8] = target: Cytochrome P450 1A2 (Homo sapiens) (UniProt P05177); test: Cytochrome P450 Family 1 Subfamily A Member 2 (CYP1A2) small molecule antagonists: luciferase reporter qHTS assay (AID 1671199); also: nearly all actives have a fitted effect of over 50% in size; also: potency is read from the fitted curve at half-maximal effect
In short: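 Compounds were incubated with CYP1A2 and a luminogenic proluciferin substrate for 10 min at room temperature before the reaction was started with NADPH regeneration solution. After 1 h, detection reagent was added and light output, proportional to CYP activity, was recorded.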

[9] = target: Voltage-gated inwardly rectifying potassium channel KCNH2 (Homo sapiens) (UniProt Q12809); test: Human Ether-a-go-go-Related Gene (hERG) channel small molecule antagonists: fluorescence cell-based qHTS assay (AID 1671200); also: nearly all actives have a fitted effect of over 50% in size; also: potency is read from the fitted curve at half-maximal effect
In short: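 Quantitative HTS in hERG-U2OS cells: thallium entry through the channel reports activity, read as continuous 480/540 nm fluorescence over 2 min after stimulus addition.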

[10] = target: Cytochrome P450 3A4 (Homo sapiens) (UniProt P08684); test: Cytochrome P450 Family 3 Subfamily A Member 4 (CYP3A4) small molecule antagonists: luciferase reporter qHTS assay (AID 1671201); also: nearly all actives have a fitted effect of over 50% in size; also: potency is read from the fitted curve at half-maximal effect
In short: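 Inhibition of CYP3A4 is measured as loss of light: the enzyme converts a proluciferin substrate to luciferin, detected luminescently. Reaction ran 1 h at room temperature with NADPH regeneration after a 10 min compound preincubation.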

[11] = Caspase-3/7 induction in HepG2 cells by small molecules, qHTS assay (AID 1346978); also: nearly all actives have a fitted effect of over 15% in size
In short: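 Caspase-3/7 induction was measured by Caspase-Glo 3/7 luminescence (30 min, room temperature) after a 17 hr compound exposure of wild-type HepG2 cells seeded at 2,000 per well and pre-incubated 5 hr.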

[12] = target: Acetylcholinesterase (Homo sapiens) (UniProt P22303); test: Acetylcholinesterase (AChE) small molecule antagonists: colormetric cell-based qHTS assay (AID 1347395; calls by dose curve; also: nearly all actives have a fitted effect of over 30% in size; also: potency is read from the fitted curve at half-maximal effect)
In short: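 Endogenous AChE of human neuroblastoma SH-SY5Y cells was measured with an Ellman-type DTNB/acetylthiocholine mix. Compound pretreatment lasted 30 min at 37 C; substrate reaction ran 90 min at 37 C.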

[13] = target: Cytochrome P450 2C19 (Homo sapiens) (UniProt P33261); test: Cytochrome P450 Family 2 Subfamily C Member 19 (CYP2C19) small molecule antagonists: luciferase reporter qHTS assay (AID 1671197); also: nearly all actives have a fitted effect of over 65% in size; also: potency is read from the fitted curve at half-maximal effect
In short: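 Quantitative high-throughput screen of the Tox21 library using CYP2C19 with proluciferin substrate. Reaction: NADPH regeneration, 37C, 1 h, after 10 min compound preincubation at room temperature. Readout: luminescence.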

[14] = target: Cytochrome P450 2C9 (Homo sapiens) (UniProt P11712); test: Cytochrome P450 Family 2 Subfamily C Member 9 (CYP2C9) small molecule antagonists: luciferase reporter qHTS assay (AID 1671198); also: nearly all actives have a fitted effect of over 50% in size; also: potency is read from the fitted curve at half-maximal effect
In short: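 Enzyme-substrate mix preincubated with compound 10 min at room temperature; reaction started with NADPH regeneration solution, 1 h 37C. Luminescent luciferin product read after 20 min detection reagent.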

[15] = Caspase-3/7 induction in HepG2 cells by small molecules, qHTS cell viability counter screen (AID 1346981); also: nearly all actives have a fitted effect of over 30% in size; also: potency is read from the fitted curve at half-maximal effect
In short: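 Cell viability is measured as a cytotoxicity counter screen alongside the Caspase-Glo 3/7 readout in identical wells. Wild-type HepG2 cells are treated with test compounds for 16 hr at 37 C before CellTiter-Fluor addition and a 1-hr incubation.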

[16] = Human pregnane X receptor (PXR) small molecule agonists, qHTS cell viability counter screen (AID 1346977); also: nearly all actives have a fitted effect of over 50% in size; also: potency is read from the fitted curve at half-maximal effect
In short: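 Measures live-cell protease fluorescence (CellTiter-Fluor) in PXR-Luc HepG2 cells treated 24hr with compounds at 37C. Cells had 5hr to attach before pin transfer of DMSO solutions.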

[17] = target: Nuclear receptor subfamily 1 group I member 2 (Rattus norvegicus) (UniProt Q9R1A7); test: Rat pregnane X receptor (rPXR) activation by small molecules, qHTS assay (AID 1346983); details: rPXR luciferase reporter cells, One-Glo luminescence, 24 h; max activation: hits give high values; also: nearly all actives have a fitted effect of over 20% in size; also: potency is read from the fitted curve at half-maximal effect
In short: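 Luminescent readout (One-Glo luciferase, 30 min room temperature) followed 24 hr compound treatment at 37 C of rPXR cells plated 2,000 per well and preincubated 5hr; qHTS format with compounds delivered in DMSO.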

[18] = target: Nuclear receptor subfamily 1 group I member 2 (Homo sapiens) (UniProt O75469); test: CYP3A4 induction through human pregnane X receptor (PXR) by small molecules, qHTS assay (AID 1346984); also: nearly all actives have a fitted effect of over 40% in size; also: potency is read from the fitted curve at half-maximal effect
In short: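 Quantitative HTS in DPX-2 cells, i.e. HepG2 transfected with PXR response element and CYP3A4-promoter luciferase. Compounds in DMSO incubated 24hr at 37C; then P450-Glo CYP3A4 substrate, 3uM final, 3hr; One-Glo luminescence.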

[19] = target: Nuclear receptor subfamily 1 group I member 2 (Homo sapiens) (UniProt O75469); test: Human pregnane X receptor (PXR) activation by small molecules, qHTS assay (AID 1346985); also: nearly all actives have a fitted effect of over 40% in size; also: potency is read from the fitted curve at half-maximal effect
In short: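 DPX-2 cells (HepG2 co-transfected with a PXR response element and a CYP3A4-promoter luciferase construct) were seeded at 2,000 per well, rested 5 hr at 37C, then exposed to DMSO-dissolved compounds for 24 hr. Activation was read as luciferase luminescence.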
% is scaled to controls: 0 for no effect and ±100 for the full control effect.

Cytochrome P450 2C9 (Homo sapiens), sequence (P11712 whole entry, looked up): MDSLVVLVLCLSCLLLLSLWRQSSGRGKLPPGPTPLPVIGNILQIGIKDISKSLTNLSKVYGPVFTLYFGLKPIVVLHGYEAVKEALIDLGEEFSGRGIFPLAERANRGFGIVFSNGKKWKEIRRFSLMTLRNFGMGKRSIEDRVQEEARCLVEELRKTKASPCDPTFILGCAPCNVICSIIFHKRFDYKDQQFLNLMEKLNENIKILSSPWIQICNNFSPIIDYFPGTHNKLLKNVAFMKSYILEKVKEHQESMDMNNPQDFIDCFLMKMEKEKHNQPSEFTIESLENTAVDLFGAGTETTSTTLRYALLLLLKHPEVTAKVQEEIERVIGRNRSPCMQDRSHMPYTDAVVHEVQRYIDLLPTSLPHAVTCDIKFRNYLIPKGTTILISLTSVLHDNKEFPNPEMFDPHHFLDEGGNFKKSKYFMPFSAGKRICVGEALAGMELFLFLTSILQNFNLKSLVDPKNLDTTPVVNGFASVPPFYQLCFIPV
Acetylcholinesterase (Homo sapiens), sequence (P22303 whole entry, looked up): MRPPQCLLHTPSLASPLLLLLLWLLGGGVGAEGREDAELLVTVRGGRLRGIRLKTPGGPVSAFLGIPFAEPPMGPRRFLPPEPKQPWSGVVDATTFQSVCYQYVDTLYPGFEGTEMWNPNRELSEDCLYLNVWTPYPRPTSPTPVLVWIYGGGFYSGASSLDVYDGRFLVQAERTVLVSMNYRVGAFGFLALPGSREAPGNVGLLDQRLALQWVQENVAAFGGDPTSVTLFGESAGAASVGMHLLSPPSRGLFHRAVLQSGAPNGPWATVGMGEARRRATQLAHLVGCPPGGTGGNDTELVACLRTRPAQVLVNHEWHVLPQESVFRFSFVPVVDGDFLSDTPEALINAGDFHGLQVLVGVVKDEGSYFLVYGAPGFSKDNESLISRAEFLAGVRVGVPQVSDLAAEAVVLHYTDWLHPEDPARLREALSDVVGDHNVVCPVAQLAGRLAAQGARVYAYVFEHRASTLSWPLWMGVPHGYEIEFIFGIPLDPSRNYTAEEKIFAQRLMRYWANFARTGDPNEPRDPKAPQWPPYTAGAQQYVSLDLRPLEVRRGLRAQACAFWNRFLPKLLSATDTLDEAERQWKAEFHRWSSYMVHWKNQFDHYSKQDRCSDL
Nuclear receptor subfamily 1 group I member 2 (Homo sapiens), sequence (O75469 whole entry, looked up): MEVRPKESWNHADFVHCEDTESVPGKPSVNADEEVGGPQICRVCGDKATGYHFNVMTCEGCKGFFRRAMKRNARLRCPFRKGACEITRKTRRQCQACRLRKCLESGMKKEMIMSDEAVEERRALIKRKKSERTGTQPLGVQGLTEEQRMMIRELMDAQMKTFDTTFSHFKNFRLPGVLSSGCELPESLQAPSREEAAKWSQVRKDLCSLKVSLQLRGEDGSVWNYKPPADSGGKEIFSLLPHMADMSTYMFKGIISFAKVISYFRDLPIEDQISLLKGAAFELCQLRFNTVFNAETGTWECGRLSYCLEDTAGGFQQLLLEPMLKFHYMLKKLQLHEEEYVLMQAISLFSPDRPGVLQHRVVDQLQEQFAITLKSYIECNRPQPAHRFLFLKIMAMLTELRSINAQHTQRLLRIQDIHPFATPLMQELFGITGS
Cytochrome P450 3A4 (Homo sapiens), sequence (P08684 whole entry, looked up): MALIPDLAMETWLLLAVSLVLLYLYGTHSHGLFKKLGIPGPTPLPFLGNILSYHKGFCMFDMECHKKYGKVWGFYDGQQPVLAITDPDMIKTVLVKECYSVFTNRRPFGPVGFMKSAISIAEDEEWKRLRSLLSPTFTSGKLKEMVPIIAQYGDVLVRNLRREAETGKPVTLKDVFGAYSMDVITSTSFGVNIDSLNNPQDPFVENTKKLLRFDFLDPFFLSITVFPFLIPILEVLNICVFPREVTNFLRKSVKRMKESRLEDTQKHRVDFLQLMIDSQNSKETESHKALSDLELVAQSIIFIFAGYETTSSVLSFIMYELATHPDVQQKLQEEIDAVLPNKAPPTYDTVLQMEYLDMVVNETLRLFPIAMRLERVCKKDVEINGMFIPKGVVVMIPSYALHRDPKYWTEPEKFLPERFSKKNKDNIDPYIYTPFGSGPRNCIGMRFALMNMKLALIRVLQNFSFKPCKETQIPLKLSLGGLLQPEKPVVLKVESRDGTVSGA
Cytochrome P450 2C19 (Homo sapiens), sequence (P33261 whole entry, looked up): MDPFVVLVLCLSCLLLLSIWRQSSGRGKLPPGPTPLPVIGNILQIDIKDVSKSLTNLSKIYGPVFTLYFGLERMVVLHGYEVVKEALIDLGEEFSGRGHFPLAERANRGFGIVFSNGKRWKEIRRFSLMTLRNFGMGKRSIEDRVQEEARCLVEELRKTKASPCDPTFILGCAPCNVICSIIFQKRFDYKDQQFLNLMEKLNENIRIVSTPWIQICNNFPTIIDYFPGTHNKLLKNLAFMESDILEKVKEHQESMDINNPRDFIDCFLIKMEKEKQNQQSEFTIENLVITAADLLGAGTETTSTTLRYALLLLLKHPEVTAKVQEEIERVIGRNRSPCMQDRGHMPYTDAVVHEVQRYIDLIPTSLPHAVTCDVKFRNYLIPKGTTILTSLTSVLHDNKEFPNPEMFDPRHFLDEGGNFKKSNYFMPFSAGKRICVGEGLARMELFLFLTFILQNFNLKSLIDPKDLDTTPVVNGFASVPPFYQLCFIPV
Voltage-gated inwardly rectifying potassium channel KCNH2 (Homo sapiens), sequence (Q12809 whole entry, looked up): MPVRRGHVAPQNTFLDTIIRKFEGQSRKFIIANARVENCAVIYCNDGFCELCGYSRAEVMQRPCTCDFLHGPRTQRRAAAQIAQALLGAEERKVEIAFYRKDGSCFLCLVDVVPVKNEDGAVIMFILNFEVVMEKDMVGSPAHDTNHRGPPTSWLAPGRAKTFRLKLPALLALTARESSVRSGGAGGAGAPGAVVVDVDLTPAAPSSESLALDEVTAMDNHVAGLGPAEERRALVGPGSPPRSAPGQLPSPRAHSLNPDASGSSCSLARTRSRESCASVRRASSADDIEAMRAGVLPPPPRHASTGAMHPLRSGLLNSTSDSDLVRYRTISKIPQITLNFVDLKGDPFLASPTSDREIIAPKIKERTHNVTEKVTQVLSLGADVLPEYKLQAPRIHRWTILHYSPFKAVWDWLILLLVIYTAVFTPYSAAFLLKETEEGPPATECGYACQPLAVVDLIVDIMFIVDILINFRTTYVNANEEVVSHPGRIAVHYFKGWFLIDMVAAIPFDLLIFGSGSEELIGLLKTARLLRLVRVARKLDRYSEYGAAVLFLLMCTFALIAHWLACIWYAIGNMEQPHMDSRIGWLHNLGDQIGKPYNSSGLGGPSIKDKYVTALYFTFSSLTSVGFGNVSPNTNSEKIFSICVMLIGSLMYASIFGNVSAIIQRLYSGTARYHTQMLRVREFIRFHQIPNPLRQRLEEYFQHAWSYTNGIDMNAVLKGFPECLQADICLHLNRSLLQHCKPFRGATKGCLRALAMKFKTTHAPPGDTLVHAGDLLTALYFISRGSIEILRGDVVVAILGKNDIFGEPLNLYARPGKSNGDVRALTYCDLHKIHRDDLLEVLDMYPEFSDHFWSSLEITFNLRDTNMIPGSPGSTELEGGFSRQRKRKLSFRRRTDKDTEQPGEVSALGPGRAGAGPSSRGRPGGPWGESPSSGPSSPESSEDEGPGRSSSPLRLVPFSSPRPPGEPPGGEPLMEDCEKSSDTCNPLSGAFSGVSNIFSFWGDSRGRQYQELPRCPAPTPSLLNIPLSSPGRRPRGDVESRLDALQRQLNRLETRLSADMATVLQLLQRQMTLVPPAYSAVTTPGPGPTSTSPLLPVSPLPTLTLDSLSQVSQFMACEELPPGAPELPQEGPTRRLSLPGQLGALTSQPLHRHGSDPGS
Cytochrome P450 1A2 (Homo sapiens), sequence (P05177 whole entry, looked up): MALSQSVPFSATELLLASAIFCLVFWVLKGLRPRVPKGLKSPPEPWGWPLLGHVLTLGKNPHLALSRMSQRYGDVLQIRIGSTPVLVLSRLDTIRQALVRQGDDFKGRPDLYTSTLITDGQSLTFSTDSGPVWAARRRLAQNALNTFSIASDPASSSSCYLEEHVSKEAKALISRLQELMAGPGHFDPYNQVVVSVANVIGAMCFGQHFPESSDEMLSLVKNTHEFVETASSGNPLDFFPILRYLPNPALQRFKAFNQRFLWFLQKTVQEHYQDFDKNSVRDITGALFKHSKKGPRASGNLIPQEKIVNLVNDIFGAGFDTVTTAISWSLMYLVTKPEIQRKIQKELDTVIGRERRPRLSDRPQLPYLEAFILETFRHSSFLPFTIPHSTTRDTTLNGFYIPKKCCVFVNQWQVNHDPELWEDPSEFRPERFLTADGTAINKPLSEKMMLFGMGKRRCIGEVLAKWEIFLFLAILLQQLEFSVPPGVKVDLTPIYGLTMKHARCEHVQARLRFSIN
Cytochrome P450 2D6 (Homo sapiens), sequence (P10635 whole entry, looked up): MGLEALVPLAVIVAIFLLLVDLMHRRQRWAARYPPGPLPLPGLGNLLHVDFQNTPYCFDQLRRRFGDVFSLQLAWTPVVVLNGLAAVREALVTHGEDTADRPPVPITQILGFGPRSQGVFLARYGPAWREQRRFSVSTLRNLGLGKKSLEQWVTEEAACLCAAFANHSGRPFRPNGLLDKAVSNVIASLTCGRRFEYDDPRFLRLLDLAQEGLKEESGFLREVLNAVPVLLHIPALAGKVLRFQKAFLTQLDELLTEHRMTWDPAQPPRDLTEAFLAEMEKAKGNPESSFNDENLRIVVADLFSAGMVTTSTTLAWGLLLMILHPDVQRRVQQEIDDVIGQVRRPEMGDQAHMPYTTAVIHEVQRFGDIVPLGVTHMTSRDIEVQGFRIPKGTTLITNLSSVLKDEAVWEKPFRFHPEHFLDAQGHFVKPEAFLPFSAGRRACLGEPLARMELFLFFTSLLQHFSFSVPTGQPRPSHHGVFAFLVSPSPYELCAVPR

Clc1cc(C(Cl)(Cl)Cl)cnc1Cl
inactive: Potency [2] | Potency [4] | Potency [5] | Potency [6] | Potency [7] | Potency [9]
active: Potency [1] 61.1 µM | Potency [3] 54.5 µM | Potency [8] 7.96 µM | Potency [10] 8.94 µM

CCOP(=S)(OCC)SCn1nnc2ccccc2c1=O
active: Potency [1] 68.6 µM | Potency [3] 6.86 µM | Potency [12] 12.6 µM | Potency [5] 5.64 µM | Potency [6] 0.252 µM | Potency [7] 35.6 µM | Potency [13] 0.356 µM | Potency [14] 0.633 µM | Potency [8] 35.6 µM | Potency [10] 1.59 µM
inactive: Potency [11] | Potency [2] | Potency [9]

CCOS(C)(=O)=O
inactive: Potency [11] | Potency [1] | Potency [15] | Potency [12] | Potency [5] | Potency [6] | Potency [13] | Potency [14] | Potency [8] | Potency [9]

CS/C(C)=N/OC(=O)N(C)SN(C)C(=O)O/N=C(\C)SC
inactive: Potency [11] | Potency [2] | Potency [15] | Potency [10]
active: Potency [12] 1.42 µM | Potency [4] 5.03 µM | Potency [5] 0.71 µM | Potency [6] 31.7 µM | Potency [13] 71 µM | Potency [14] 79.6 µM

C/C(=C\c1ccccc1)[N+](=O)[O-]
inactive: Potency [2] | Potency [12] | Potency [4] | Potency [5] | Potency [6] | Potency [9]
active: Potency [16] 43.3 µM | Potency [1] 10.9 µM | Potency [15] 68.6 µM | Potency [3] 24.3 µM | Potency [14] 35.6 µM | Potency [8] 35.6 µM | Potency [10] 44.8 µM

CC(c1ccc(O)cc1)(c1ccc(O)cc1)c1ccc(O)cc1
inactive: Potency [11] | Potency [4] | Potency [5] | Potency [6] | Potency [8] | Potency [9]
active: Potency [1] 68.6 µM | Potency [3] 68.6 µM | Potency [7] 71 µM | Potency [13] 28.3 µM | Potency [14] 10 µM | Potency [10] 31.7 µM

N#CCC#N
inactive: Potency [11] | Potency [2] | Potency [12] | Potency [4] | Potency [5] | Potency [6] | Potency [13] | Potency [8] | Potency [9]
active: Potency [1] 30.6 µM | Potency [14] 63.3 µM

CCOP(=O)(OCC)O/C(=C/Cl)c1ccc(Cl)cc1Cl
active: Potency [3] 4.86 µM | Potency [17] 14.1 µM | Potency [19] 3.98 µM | Potency [7] 39.9 µM | Potency [13] 1.12 µM | Potency [14] 28.3 µM | Potency [8] 6.33 µM
inactive: Potency [11] | Potency [2] | Potency [18] | Potency [9] | Potency [10]

COc1ccc(-c2ccccc2)cc1NNC(=O)OC(C)C
inactive: Potency [11] | Potency [2] | Potency [4] | Potency [5] | Potency [6] | Potency [9]
active: Potency [3] 71.5 µM | Potency [7] 0.83 µM | Potency [13] 0.262 µM | Potency [14] 2.62 µM | Potency [8] 5.88 µM | Potency [10] 1.04 µM

Clc1ccc(C(OCCN2CCCCC2)c2ccccc2)cc1 (configuration not stated)
inactive: Potency [11] | Potency [1] | Potency [2] | Potency [15] | Potency [3] | max activation [17] -3.11% | Potency [19] | Potency [4] | Potency [5] | Potency [6] | Potency [14]
active: Potency [18] 12.6 µM | Potency [7] 0.174 µM | Potency [13] 24.5 µM | Potency [9] 0.601 µM

O=C1C(=O)c2cccc3cccc1c23
inactive: Potency [16] | Potency [2] | Potency [15] | Potency [12] | Potency [4] | Potency [6] | Potency [9]
active: Potency [1] 21.7 µM | Potency [3] 54.4 µM | Potency [13] 39.9 µM | Potency [8] 8.93 µM

Oc1ccc(Cl)c(Cl)c1Cl
inactive: Potency [2] | Potency [12] | Potency [4] | Potency [6] | Potency [7] | Potency [9]
active: Potency [3] 63.4 µM | Potency [13] 26.1 µM | Potency [8] 26.1 µM

[O-][Cl+]O
inactive: Potency [11] | Potency [1] | Potency [2] | Potency [15] | Potency [3] | Potency [12] | Potency [4] | Potency [5] | Potency [6] | Potency [7] | Potency [13] | Potency [14] | Potency [8] | Potency [9] | Potency [10]

O=C(Nc1ccccc1)Nc1cnns1
inactive: Potency [11] | Potency [15] | Potency [4] | Potency [6] | Potency [9]
active: Potency [1] 54.4 µM | Potency [7] 31.7 µM | Potency [13] 39.9 µM | Potency [14] 35.6 µM | Potency [8] 3.56 µM | Potency [10] 3.56 µM

C(=NC1CCCCC1)=NC1CCCCC1
active: Potency [1] 13.8 µM | Potency [3] 61.5 µM and 54.5 µM | Potency [7] 63.3 µM
inactive: Potency [11] | Potency [2] | Potency [12] | Potency [4] | Potency [5] | Potency [6] | Potency [14] | Potency [8] | Potency [9] | Potency [10]
